# Screening data as filed in PubChem.
# Pf growth 96h – inhibits malaria parasite growth, 96 h; P. falciparum luciferase reporter growth, 96 h; Potency, µM (series often up to 28.7 µM), for inactives: at the highest dose activity change, negative = inhibition, usual class: inhibitors; AID 504834; 320,000 compounds, 6.9% hits; also: potency is read from the fitted curve at half-maximal effect; % is scaled to controls: 0 for no effect and ±100 for the full control effect
#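 Plates of compound plus infected erythrocytes (2% hematocrit, 0.05% parasitemia final) incubate 96 hours, 37 C, 5% CO2. Detection reagent added; reduced luminescence from the parasites' luciferase reporter flags inhibition.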
# CHX counter – counter-screen for Shiga toxin inhibitors: cycloheximide protein synthesis inhibition; max response, %; 300,000 compounds, 12% hits; cell reporter, cycloheximide protein synthesis inhibition counterscreen; in the data active = max response mostly above about 13%, no sharp cut-off; inactive = mostly below about 14%; also: read at 38.3 µM for the half of the compounds with a filed dose; 0% is about no effect
# NS1 function inh – influenza NS1 inhibition | 270,000 compounds, 0.4% hits | Potency, µM (titrated, usually from 46.1 µM), without a hit: top-dose activity, positive = more growth; calls by dose curve; also: potency is read from the fitted curve at half-maximal effect; actives are rising curves; nearly all actives have a fitted effect of over 50% in size
#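 OD600 was taken as the measure of yeast growth restored by compound in an NS1-expressing S. cerevisiae strain. Cells had been washed out of glucose medium and diluted 1:100 into galactose -URA medium, pH 6.0.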
# Pf growth 48h – inhibits P. falciparum growth in the first generation, 48 h; AID 504832; Potency, µM (titrated, usually from 28.7 µM), inactives show at the top dose activity change, negative = inhibition, usual class: inhibitors; 310,000 compounds, 5.9% hits; P. falciparum luciferase growth in erythrocytes, 48 h; also: potency is read from the fitted curve at half-maximal effect; % is scaled to controls: 0 for no effect and ±100 for the full control effect
#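 Growth was read as firefly luciferase luminescence after a 48 h, 37 C, 5% CO2 exposure of compounds to reporter-bearing P. falciparum cultures (0.1% parasitemia, 2% hematocrit final) in Albumax-supplemented RPMI 1640.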
# Sm TGR inh – inhibitors of Schistosoma mansoni thioredoxin glutathione reductase; Q962Y6; purified TGR, DTNB reduction, TNB absorbance 405 nm; Potency, µM (series often up to 114 µM), for the others: at the highest dose activity change, negative = inhibition, actives largely listed as inhibitors; 360,000 compounds, 3% hits; also: potency is read from the fitted curve at half-maximal effect; % is scaled to controls: 0 for no effect and ±100 for the full control effect; nearly all actives have a fitted effect of over 60% in size
#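 First, TGR (20 nM dispensed) and NADPH were mixed with compound. Second, a 15 min room-temperature incubation followed. Third, further NADPH and then DTNB were added to start the reaction. Finally, TNB absorbance was monitored kinetically.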
# Shiga inhibitor – inhibitors of Shiga toxin in Vero cells; Vero cells, Shiga toxin protein synthesis inhibition reporter; inhibition, % at 38.7 µM; 290,000 compounds, 9.2% hits; AID 2315; in the data active = inhibition mostly above about 28%, no sharp cut-off; inactive = mostly below about 43%; also: 0% is about no effect
# The depositor's hits bear a star; u = inconclusive; x = no result given; [ ] = dose if it differs, or a comment. Most compounds without a hit are left out; they make up all but 21% or so of the library. Unless noted, calls follow the shape of the dose curve; as a rule, active = well fitted curve in the direction sought with a large enough effect; inconclusive = small, poorly fitted or top-dose-only effect, or another doubt; inactive = no such curve, though single readings can be large; an effect the other way counts as inactive or inconclusive.
SMILES,Pf growth 96h,CHX counter,NS1 function inh,Pf growth 48h,Sm TGR inh,Shiga inhibitor
CC(=O)Oc1ccc(N(C(C)=O)S(=O)(=O)c2ccc(C)cc2C)c2ccccc12,2.62µM*,-0.6,5.2%,8.28µM*,-2.7%,-6.0
Cc1cc(NC(=O)CSc2nc3cc(Cl)ccc3c(=O)n2CC(C)C)no1,-16.9%,-3.4,x,19.2%,4.4%,-11.8
C/C(=N\Nc1cc(C)nc(NCc2ccccc2)n1)c1ccc([N+](=O)[O-])cc1,u,-2.6,-6.6%,u,9.3%,-3.1
Cc1cc(C)cc(NC(=O)Cn2c(=O)oc3cc(S(=O)(=O)N4CCC(C)CC4)ccc32)c1,11.7µM*,-4.7,5.3%,x,-26.5%,-16.0
CCn1c(SCC(=O)Nc2ccccc2C)nc2nc3c(cc2c1=O)COC(C)(C)C3,u,-1.4,-1.6%,u,-10.6%,2.6
CCOc1ccc(N(CC(=O)N/N=C(\C)c2cccc(NC(C)=O)c2)S(=O)(=O)c2ccccc2)cc1,3.9%,-2.1,-2.4%,14.6%[0.00184 µM],16.0%,-8.9
COc1ccc(COC(=O)C2=C(C)NC(=O)NC2c2ccccc2)cc1 (configuration not stated),-26.7%,-2.1,11.2%,29.3%,-0.4%,-13.3
CCOc1ccccc1-n1c(SCC(=O)NC)nnc1-c1ccco1,7.8%,-4.1,-0.2%,-2.2%,u,-2.4
CC(Cc1ccccc1)C(=O)Nc1ccc(Br)cc1 (configuration not stated),2.7%,36.2*,-25.5%,-21.2%,11.8%,99.8*
O=C(Cn1c(=O)oc2cc(S(=O)(=O)N3CCCCCC3)ccc21)NC1CCCCCCC1,11.7µM*,-5.7,-59.5%,x,0.0%,-7.7
COc1ccccc1NC(=S)N(Cc1ccco1)Cc1cc2cc(C)c(C)cc2[nH]c1=O,2.08µM*,-0.8,15.9%,13.1µM*,1.3%,-10.1
CSc1ncc(Cl)c(C(=O)Nc2ccccc2[N+](=O)[O-])n1,9.28µM*,-1.8,6.1%,66.1%,-4.7%,-5.9
CC(=O)NC12CC3CC(C1)CC(C(=O)Nc1nc4c(C)cccc4s1)(C3)C2,u,6.0,18.5%,-14.5%,5.4%,12.9
CCCNC(=O)C(NS(=O)(=O)c1ccc2c(c1)c(=O)n(C)c(=O)n2C)c1ccccc1 (configuration not stated),u,15.4*,3.0%,x,0.0%,0.5
CC1CCN(c2ccc(C(=O)Nc3ccc4c(c3)OCO4)cc2[N+](=O)[O-])CC1,u,7.6,5.8%,u,1.3%,16.4
O=c1oc(Nc2cccc(F)c2)nc2ccccc12,96.5%,18.0*,0.0%,154.2%,-8.0%,105.3*
COc1ccc(NC(=S)NC(=O)Cc2ccccc2)c(OC)c1,-14.6%,-1.6,-8.0%,-17.8%,10µM*,x
CCn1cc(C(=O)N2CCN(c3cccc(Cl)c3)CC2)c(=O)c2cc(S(=O)(=O)N3CCOCC3)ccc21,x,x,x,x,-0.2%,x
O=c1[nH]c(CSc2ccccn2)nc2ccccc12,319.4%,42.7*,x,274.2%,-6.4%,119.5*
Cc1ccc2nc(CSc3nc(C)ccc3C#N)[nH]c2c1,-63.4%,17.0*,-95.4%,x,-9.7%,21.3
O=C(C(c1ccccc1)c1ccccc1)N1CCCc2ccccc21,-109.6%,29.6*,-9.2%,u,-23.3%,119.4*
CC(OC(=O)CC1Sc2ccccc2NC1=O)C(=O)NC1CCCC1 (configuration not stated),-9.8%,-4.4,13.0%,2.9%,-18.9%,-11.2
COc1ccc(C2c3[nH]c4ccccc4c3CCN2CCCn2cccn2)c(C)c1C (configuration not stated),11.7µM*,-0.2,-3.4%,u,-2.2%,-25.4
CCC(=O)N1CCN(CCN=CC2=C(O)CC(c3ccc(OC)cc3)CC2=O)CC1 (configuration not stated),22.0%,1.8,-2.4%,18.4%,-19.0%,-5.1
CCN(CC)CC(O)COc1ccc2c(c1)OCO2 (configuration not stated),30.0%,-1.3,0.4%,x,-12.1%,-3.2
SMILES,Pf growth 96h,CHX counter,NS1 function inh,Pf growth 48h,Sm TGR inh,Shiga inhibitor
CN1C(=O)NC(=O)C2(Cc3ccccc3N3CCOCC32)C1=O (configuration not stated),u,-2.3,-2.3%,2.3%,-4.0%,27.6
CCN(CC)CCNC(=O)CS(=O)Cc1nc(-c2ccc(C)cc2)oc1C (configuration not stated),u,2.2,6.8%,u,5.9%,-6.2
COC(=O)/C(=C\c1cc(OC)c(OC)c(OC)c1)c1nc2ccccc2[nH]1,0.0%,21.6*,1.0%,u,-24.0%,37.5
CNC(=S)N(Cc1ccco1)Cc1cc2cc3c(cc2[nH]c1=O)OCCO3,0.0%,9.9,-4.7%,-15.0%,14.1µM*,18.2
COc1cccc(-n2ccnc2SCC(=O)Nc2cccc(C)c2C)c1,x,x,x,x,3.8%,x
CCOc1ccc(-c2nn(-c3ccccc3)cc2/C=C(\C#N)S(=O)(=O)c2ccccc2)cc1C,338.2%,-0.1,-12.0%,u,7.0%,2.7
Fc1c(F)c(F)c(N/N=C/c2c[nH]c3ccccc23)c(F)c1F,u,15.7*,23.0%,-80.3%,1.5%,22.8
COc1ccccc1/C=N/Nc1nc(C)cc(C)n1,-16.4%,34.2*,3.9%,30.0%,5.0%,89.2*
NC(=O)c1ccc(NC(=O)C#Cc2ccccc2)cc1,u,34.8*,-3.1%,u,u,56.1*
Cc1ccc(C)c(S(=O)(=O)NCCC(=O)N2CCCC(C(N)=O)C2)c1 (configuration not stated),12.6%,x,x,-5.6%,-0.9%,x
CCOC(=O)Cn1c(=O)oc2cc(S(=O)(=O)NC(C)c3ccccc3)ccc21 (configuration not stated),8.28µM*,-2.6,2.6%,x,6.1%,-8.1
COCCCNC(=O)/C=C/c1cccc(Cl)c1,97.8%,21.2*,-1.1%,38.6%,u,29.7
CCOc1ccc(NC(=O)C2=NN(c3ccccc3)C(=O)CC2)cc1S(=O)(=O)N1CCCCC1,u,x,x,11.7µM*,5.6%,x
Cn1c(=O)c2c(nc(SCC(=O)N3CCc4ccccc4C3)n2C)n(C)c1=O,10.4µM*,7.3,-32.9%,-0.3%,-2.2%,8.2
CCOC(=O)c1c(NC(=O)CSc2nc(-c3ccc(OC)cc3)cc(C(F)(F)F)n2)sc(C)c1C,x,x,x,x,5.2%,x
CCN(CC)CCN(Cc1cc2cc(C)ccc2[nH]c1=O)C(=S)NCc1ccco1,u,6.4,23.9%,6.57µM*,3.3%,-2.1
Cc1ccc2c(c1)C1NC(=S)NC(C)(O2)C1C(=O)Nc1ccc(Cl)cc1 (configuration not stated),u,-0.4,2.4%,-6.4%,-3.8%,-10.8
O=C(CSc1nnnn1-c1cccc2c1CCCC2)N1CCCCC1,u,-4.5,-4.4%,u,0.6%,25.3
NC(=O)c1ccc(OCC(F)(F)F)nc1,51.0%,1.4,1.4%,32.4%,-4.2%,-10.4
COC(=O)c1ccccc1NC(=O)N1CCN(c2ccc(F)cc2)CC1,4.15µM*,1.1,0.3%,-8.6%,16.4%,-20.3
CCOC(=O)c1c(CSC(=N)N)n(-c2ccc(Br)cc2)c2cc(Br)c(OC(C)=O)cc12,u,-7.4,u,1.85µM*,-15.1%,-22.3
CCSc1ncc(Cl)c(C(=O)Nc2ccc(S(N)(=O)=O)cc2)n1,9.28µM*,-2.8,4.4%,5.1%,7.1%,-3.9
